gsp ag = gsp mutant agonism; gsp mutant cells, cAMP HTRF, 30 min; Potency, µM (doses to about 76.9 µM), for the others: top-dose activation (cAMP increase), most hits filed as activators; actives 0.13% (n = 340,000); AID 624287; active = well fitted activation curve with a large enough effect; inconclusive = small, poorly fitted or top-dose-only effect, or another doubt; inactive = no such curve, though single readings can be large or run the other way; cell line not stated here;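 also: phosphodiesterase inhibitor Ro 20-1724 added with compounds to block cAMP breakdown; potency is read from the fitted curve at half-maximal effect; nearly all actives have a fitted effect of over 60% in size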
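Cells stably selected in G418 were plated at 2000/well, grown 16-24 hr, then given compounds in DMSO with the PDE inhibitor […] (300 uM solution added) for 30 min at 37C; cAMP was read by HTRF.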
mIDH1 inhibitor = blocks human mutant IDH1 R132H enzyme. actives 0.093% (n = 390,000). Potency, µM (doses to about 76.6 µM), for inactives: top-dose activity change, negative = inhibition, actives largely listed as inhibitors. O75874. IDH1-R132H enzyme, NADPH consumption, diaphorase/resazurin fluorescence. AID 602179; also: potency is read from the fitted curve at half-maximal effect; % is scaled to controls: 0 for no effect and ±100 for the full control effect; nearly all actives have a fitted effect of over 65% in size
Target sequence (O75874 whole entry R132H, stated change not applied): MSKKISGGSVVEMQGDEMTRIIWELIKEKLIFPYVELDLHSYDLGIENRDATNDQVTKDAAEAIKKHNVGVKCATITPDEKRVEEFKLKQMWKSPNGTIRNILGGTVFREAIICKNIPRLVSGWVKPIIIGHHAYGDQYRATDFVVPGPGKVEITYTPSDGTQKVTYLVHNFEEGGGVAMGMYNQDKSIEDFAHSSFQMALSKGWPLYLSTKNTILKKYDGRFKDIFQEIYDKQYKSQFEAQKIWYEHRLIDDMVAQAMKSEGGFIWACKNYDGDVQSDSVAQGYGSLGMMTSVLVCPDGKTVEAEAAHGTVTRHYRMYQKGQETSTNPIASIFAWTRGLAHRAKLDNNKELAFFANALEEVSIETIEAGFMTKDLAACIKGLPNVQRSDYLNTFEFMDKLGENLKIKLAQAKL
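IDH1-R132H (0.5 ug/mL dispensed) in pH 7.5 Tris buffer was preincubated 30 min with compound, then given a substrate mix of 0.016 mM NADPH and 2 mM alpha-KG for 80 min at room temperature; remaining NADPH was read by diaphorase/resazurin fluorescence.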
IL-2 act = activators of IL-2. IL-2 activation reporter assay, cell-based qHTS; stimulated with anti-CD3/CD4/CD28 beads; in transgenic mouse T cells. activation, % (series mostly up to about 46 µM). actives 0.065% (n = 360,000); in the data active = activation above about 50%; inconclusive = mostly about 30% to 49%; also: 0% is about no effect
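Unstimulated transgenic mouse T cells, 750 per well, received compound and, after 60 minutes, anti-CD3/anti-CD4 bead plus anti-CD28 stimulation. EGFP and DsRed were quantified after 18 hours.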
BRCA1 expr up = BRCA1 expression activation; actives 1.1% (n = 380,000); AID 624202; MCF7-BRCA1-FFLuc reporter, luminescence, 48 h; response scale: scaled: vehicle 0%, 10 µM genistein 100%; Potency, µM (highest dose often 46.1 µM), for the others: top-dose activation, usual class: activators; also: potency is read from the fitted curve at half-maximal effect; nearly all actives have a fitted effect of over 80% in size
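MCF7-BRCA1-FFLuc cells, 2000/well in phenol-red-free MEM, attached 2 h then treated 48 h at 37 C. Luciferase luminescence read 15 min after reagent; normalized to genistein maximum activation (10microM) and DMSO, concentration-response fitted.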
gsp antag = antagonists of gsp mutant (McCune-Albright syndrome). gsp-mutant cells, cAMP HTRF, 30 min. Potency, µM (highest dose often 76.9 µM), without a hit: at the top dose activity change, negative = inhibition, most hits filed as inhibitors. actives 0.4% (n = 340,000); calls by dose curve; cell line not stated here;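 also: intracellular cAMP measured with PDE inhibitor Ro 20-1724 present during compound exposure; potency is read from the fitted curve at half-maximal effect; % is scaled to controls: 0 for no effect and ±100 for the full control effect; nearly all actives have a fitted effect of over 65% in size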
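HTRF cAMP read-out (cAMP-d2 plus anti-cAMP antibody-K in lysis buffer, 30 min RT). Before lysis, cells are exposed to compounds with […] for 30 min at 37C in DPBS containing Ca/Mg, BSA and Tween 20.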
Numbers without * were called inactive; [ ] = dose if it differs, or a comment. Most compounds without a hit are left out; they make up all but 1.5% or so of the library. Unless noted, calls follow the shape of the dose curve; as a rule, active = well fitted curve in the direction sought with a large enough effect; inconclusive = small, poorly fitted or top-dose-only effect, or another doubt; inactive = no such curve, though single readings can be large; an effect the other way counts as inactive or inconclusive.

What do the screens show for `O=C1c2ccccc2C(=O)N1CSc1nnc(Nc2ccccc2F)s1`?
gsp ag: inconclusive; mIDH1 inhibitor: 2.6%; IL-2 act: -3.5; BRCA1 expr up: 38.2%; gsp antag: -12.2%

What do the screens show for `COc1ccc(N2C(=O)CC(Sc3nnc(-c4ccccc4)o3)C2=O)cc1` (configuration not stated)?
gsp ag: 28.2µM*; mIDH1 inhibitor: -2.0%; IL-2 act: -1.4; BRCA1 expr up: 3.3%[1.84 µM]; gsp antag: 6.5%

Results for CCOC(=O)c1c(NC(=O)CC2Nc3ccccc3NC2=O)sc(C)c1C (configuration not stated) ?
gsp ag: 6.8%[15.4 µM]; mIDH1 inhibitor: 1.3%; IL-2 act: 157.7*; BRCA1 expr up: -0.5%; gsp antag: -1.6%

Results for O=C(NCc1ccncc1)Nc1ccc2c(c1)OCO2 ?
gsp ag: -5.5%[15.4 µM]; mIDH1 inhibitor: 18.7%; IL-2 act: 2.2; BRCA1 expr up: 12.3%; gsp antag: 5.6%

How did CN1CCN(/N=C/c2ccc(OCc3ccccc3)cc2)CC1 do in these assays?
gsp ag: 12.8%; mIDH1 inhibitor: -20.2%; IL-2 act: 1.2; BRCA1 expr up: 7.94µM*; gsp antag: 11.5%

How did COc1ccc(CC(=O)c2ccc(OC3OC(CO)C(O)C(O)C3O)cc2O)cc1 (configuration not stated) do in these assays?
gsp ag: -18.0%; mIDH1 inhibitor: 1.9%; IL-2 act: -3.3; BRCA1 expr up: 11.2µM*; gsp antag: 6.6%

How did c1ccc(CSCc2cn3ccccc3n2)cc1 do in these assays?
gsp ag: -10.1%[15.4 µM]; mIDH1 inhibitor: 3.5%; IL-2 act: 1.1; BRCA1 expr up: 2.82µM*

What do the screens show for `O=C(NCc1cccs1)Nc1ccc(Cl)cc1`?
gsp ag: 7.6%; mIDH1 inhibitor: 5.8%; IL-2 act: -2.0; BRCA1 expr up: 10µM*; gsp antag: 7.4%

What do the screens show for `O=C(Nc1ccc2oc(-c3cccc4ccccc34)nc2c1)c1ncn[nH]1`?
gsp ag: 10.1%; mIDH1 inhibitor: -0.3%; IL-2 act: 0.3; BRCA1 expr up: 2.24µM*; gsp antag: -9.7%

Results for COc1ccc(NC(=O)Cc2c(F)cccc2Cl)cc1 ?
gsp ag: -48.8%; mIDH1 inhibitor: 9.4%; IL-2 act: 0.2; BRCA1 expr up: inconclusive; gsp antag: 18.4%

Results for CCc1ccc(OCC(=O)O/N=C(\N)c2ccncc2)c(Br)c1 ?
gsp ag: -46.3%; mIDH1 inhibitor: -1.8%; IL-2 act: -3.9; BRCA1 expr up: inconclusive; gsp antag: -6.6%

What do the screens show for `Cc1csc(NC(=O)c2oc3ccccc3c2C)n1`?
gsp ag: 1.9%; mIDH1 inhibitor: 2.7%; IL-2 act: -6.0; BRCA1 expr up: 9.7%; gsp antag: -1.4%

Results for O=C(NNc1c2ccccc2nc2ccccc12)c1ccc(O)cc1 ?
gsp ag: -30.3%; mIDH1 inhibitor: 9.4%; IL-2 act: 9.8; BRCA1 expr up: 56.7%; gsp antag: 35.5µM*

Results for Cc1ccc(NC(=O)c2ccc(OC(=O)C(C)Oc3ccc(Cl)cc3C)cc2)cc1 (configuration not stated) ?
gsp ag: inconclusive; mIDH1 inhibitor: 0.7%; IL-2 act: 0.0; BRCA1 expr up: 5.01µM*; gsp antag: 2.4%

How did COc1ccc(-c2coc3cc(OC4OC(CO)C(O)C(O)C4O)ccc3c2=O)cc1 (configuration not stated) do in these assays?
gsp ag: inconclusive; mIDH1 inhibitor: -5.3%; IL-2 act: -1.9; BRCA1 expr up: inconclusive; gsp antag: 12.6%

How did O=C(Nc1ccc(O)cc1)c1ccc(NC(=O)c2cccs2)cc1 do in these assays?
gsp ag: 4.4%; mIDH1 inhibitor: 4.9%; IL-2 act: 0.0; BRCA1 expr up: 3.98µM*; gsp antag: -25.1%

What do the screens show for `O=C(c1cccc(S(=O)(=O)N2CCCc3ccccc32)c1)N1CCN(c2ccccc2)CC1`?
gsp ag: -3.0%[15.4 µM]; mIDH1 inhibitor: 6.8%; IL-2 act: -1.0; BRCA1 expr up: -77.7%; gsp antag: inconclusive

Results for CCc1nnc(NC(=O)c2nc(S(=O)(=O)Cc3cccc(C)c3)ncc2Cl)s1 ?
gsp ag: -19.5%[15.4 µM]; mIDH1 inhibitor: 0.3%; IL-2 act: -4.2; BRCA1 expr up: -40.1%; gsp antag: 15.8µM*

Results for O=[N+]([O-])c1cc(S(=O)(=O)N2CCCC2)ccc1O ?
gsp ag: 13.4%; mIDH1 inhibitor: 3.5%; IL-2 act: -0.3; BRCA1 expr up: -2.0%; gsp antag: 1.9%

Results for CCOC(=O)[C@]12CCCC=C1N(Cc1ccc3c(c1)OCO3)C(=O)[C@H](CC(=O)N1CCC(c3ccccc3)CC1)C2 ?
IL-2 act: -0.4; BRCA1 expr up: -3.5%

How did C(=C1c2ccccc2Oc2ccccc21)c1ccccc1 do in these assays?
BRCA1 expr up: 14.6%

Results for Nc1ccc(Oc2ccc3nc(-c4ccccc4)c(-c4ccccc4)nc3c2)cc1 ?
gsp ag: 8.3%; mIDH1 inhibitor: 0.7%; IL-2 act: 1.3; BRCA1 expr up: -1.5%; gsp antag: -11.0%

How did O=C(NCCc1c[nH]c2ccccc12)c1ccc([N+](=O)[O-])cc1 do in these assays?
gsp ag: 9.1%; mIDH1 inhibitor: 3.6%; IL-2 act: -0.5; BRCA1 expr up: inconclusive; gsp antag: 3.5%

How did COc1cc(C(=O)Nc2sc3c(c2C#N)CCN(C(C)=O)C3)cc(OC)c1OC do in these assays?
gsp ag: 10µM*; mIDH1 inhibitor: 13.2%; IL-2 act: -4.3; BRCA1 expr up: -19.9%; gsp antag: -0.4%

How did CCOC(=O)Cc1csc(NC(=O)c2cnc3sc(C)cn3c2=O)n1 do in these assays?
gsp ag: 20.4%; mIDH1 inhibitor: -12.5%; IL-2 act: -1.8; BRCA1 expr up: 11.2µM*; gsp antag: 12.0%

Results for CC1CCN(C(=O)CSc2nnc(-c3ccccc3)o2)CC1 ?
mIDH1 inhibitor: 1.8%

How did O=C(NCCc1ccccc1)c1n[nH]c2ccccc12 do in these assays?
gsp ag: inconclusive; mIDH1 inhibitor: -2.2%; IL-2 act: -3.9; BRCA1 expr up: 3.16µM*; gsp antag: 3.4%

Results for O=C(NCCOC(=O)c1ccc(S(=O)(=O)N2CCOCC2)cc1)c1cccnc1 ?
gsp ag: 28.2µM*; mIDH1 inhibitor: 3.6%; IL-2 act: -0.4; BRCA1 expr up: -18.5%; gsp antag: 4.7%

Results for O=C(NCc1ccccc1Cl)c1ccc2c(c1)NC(=O)C(CS(=O)(=O)Cc1ccc(Cl)cc1)N2 (configuration not stated) ?
mIDH1 inhibitor: 10.8%

What do the screens show for `O=C(Nc1ccc(Cl)cc1)C1C2CCCCC21` (configuration not stated)?
gsp ag: -1.4%; mIDH1 inhibitor: 1.2%; IL-2 act: -0.5; BRCA1 expr up: 2.24µM*; gsp antag: -4.9%

Source: PubChem BioAssay
